# Measurements from PubChem BioAssay.
# Unmarked numbers belong to inactive results. For some of these results: Results with a measured potency or affinity are listed apart. Active and inactive are the calls of the source. Unless noted, how the calls were made is not given here.
# Tests used:
# [1] = antimalarial activity against Dd2 strain (AID 2302;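 active means growth inhibition above 50% at the single 2 µM test dose, taken to imply half-maximal potency below 2 µM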;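 further: 0% = DMSO untreated growth and 100% = chloroquine plus artemisinin killed control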); conditions: P. falciparum Dd2 in RBCs, LDH growth readout, 72 h; at 2 µM; active compounds read high
# [2] = human hepatoma cell viability loss – ATP luminescence, cytotoxicity control for P. falciparum antimalarial project, primary screen (AID 2303;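 active means inhibition above 50%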;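 further: 0% = DMSO wells and 100% = digitonin-killed cells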); conditions: HepG2 viability, 24-48 h, at 10 µM, active compounds read high
# [3] = target: L-lactate dehydrogenase (Plasmodium falciparum (isolate CDC / Honduras)) (UniProt Q27743); test: PfLDH activity inhibition – cell lysate, 3D7 strain, counter-screen for P. falciparum growth inhibition project (AID 2304);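 further: 0% = vehicle and 100% = reference inhibitor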; conditions: P. falciparum 3D7 crude extract, LDH APAD/NBT absorbance; at 2 µM; active compounds read high
# [4] = inhibition of 3D7 malaria parasite growth – strain 3D7 (AID 2306);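 further: 0% = DMSO wells and 100% = chloroquine plus artemisinin control wells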; conditions: P. falciparum 3D7 erythrocytic growth, LDH absorbance, 72 h; at 2 µM; active compounds read high
# [5] = target: Calcium-dependent protein kinase 1 (Plasmodium falciparum (isolate 3D7)) (UniProt P62344); test: PfCDPK1 kinase inhibitors, biochemical, TCAMS library (AID 1159585; cut-off not given, nearly all actives have IC50 up to about 0.98 µM;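 further: inhibitors leave more ATP so luminescence rises with inhibition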); conditions: recombinant PfCDPK1, Kinase-Glo ATP depletion luminescence
# [6] = target: Plasmodium falciparum protein kinase 6 (PK6, PF3D7_1337100) (UniProt Q8IDW1); test: PfPK6 kinase inhibitors, biochemical, TCAMS library (AID 1159586); conditions: recombinant PfPK6, Kinase-Glo ATP depletion luminescence
# [7] = target: Protein kinase 7 (PK7), Plasmodium falciparum 3D7 (PF3D7_0213400) (UniProt Q7YTF7); test: inhibition of Plasmodium PK7 catalytic activity – biochemical, TCAMS antimalarial set, Kinase-Glo luminescence (AID 1159587); conditions: recombinant PfPK7, Kinase-Glo ATP depletion luminescence
# [8] = target: Calcium-dependent protein kinase 4 (Plasmodium falciparum (isolate 3D7)) (UniProt Q8IBS5); test: PfCDPK4 kinase inhibitors, biochemical, TCAMS library (AID 1159588; cut-off not given, nearly all actives have IC50 up to about 0.91 µM); conditions: recombinant PfCDPK4, Kinase-Glo ATP depletion luminescence
# Calcium-dependent protein kinase 4 (Plasmodium falciparum (isolate 3D7)), sequence (Q8IBS5 whole entry, looked up): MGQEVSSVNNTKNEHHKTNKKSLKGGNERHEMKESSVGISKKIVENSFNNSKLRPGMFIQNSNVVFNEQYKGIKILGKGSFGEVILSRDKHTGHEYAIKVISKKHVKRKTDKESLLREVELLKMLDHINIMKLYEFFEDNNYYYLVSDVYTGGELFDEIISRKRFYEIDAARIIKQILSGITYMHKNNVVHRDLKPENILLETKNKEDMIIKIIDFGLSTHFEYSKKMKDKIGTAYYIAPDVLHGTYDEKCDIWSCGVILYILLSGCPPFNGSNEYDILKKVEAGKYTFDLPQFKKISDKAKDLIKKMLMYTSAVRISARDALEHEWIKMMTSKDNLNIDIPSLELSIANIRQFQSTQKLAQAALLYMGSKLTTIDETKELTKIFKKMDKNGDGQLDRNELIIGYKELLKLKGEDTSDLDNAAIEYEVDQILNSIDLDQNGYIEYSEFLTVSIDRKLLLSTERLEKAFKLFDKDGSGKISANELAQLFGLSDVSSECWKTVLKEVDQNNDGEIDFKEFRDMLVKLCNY
# Protein kinase 7 (PK7), Plasmodium falciparum 3D7 (PF3D7_0213400), sequence (Q7YTF7 1-343): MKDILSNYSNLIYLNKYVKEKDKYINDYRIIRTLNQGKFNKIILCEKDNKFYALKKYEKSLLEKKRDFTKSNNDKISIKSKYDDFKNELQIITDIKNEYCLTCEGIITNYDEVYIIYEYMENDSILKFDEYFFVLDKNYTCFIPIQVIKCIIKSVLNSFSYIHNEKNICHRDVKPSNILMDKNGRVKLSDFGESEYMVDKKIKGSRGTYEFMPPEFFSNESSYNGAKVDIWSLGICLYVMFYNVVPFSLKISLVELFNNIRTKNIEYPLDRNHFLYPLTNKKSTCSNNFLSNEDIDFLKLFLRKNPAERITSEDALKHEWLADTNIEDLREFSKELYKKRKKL
# Calcium-dependent protein kinase 1 (Plasmodium falciparum (isolate 3D7)), sequence (P62344 whole entry, looked up): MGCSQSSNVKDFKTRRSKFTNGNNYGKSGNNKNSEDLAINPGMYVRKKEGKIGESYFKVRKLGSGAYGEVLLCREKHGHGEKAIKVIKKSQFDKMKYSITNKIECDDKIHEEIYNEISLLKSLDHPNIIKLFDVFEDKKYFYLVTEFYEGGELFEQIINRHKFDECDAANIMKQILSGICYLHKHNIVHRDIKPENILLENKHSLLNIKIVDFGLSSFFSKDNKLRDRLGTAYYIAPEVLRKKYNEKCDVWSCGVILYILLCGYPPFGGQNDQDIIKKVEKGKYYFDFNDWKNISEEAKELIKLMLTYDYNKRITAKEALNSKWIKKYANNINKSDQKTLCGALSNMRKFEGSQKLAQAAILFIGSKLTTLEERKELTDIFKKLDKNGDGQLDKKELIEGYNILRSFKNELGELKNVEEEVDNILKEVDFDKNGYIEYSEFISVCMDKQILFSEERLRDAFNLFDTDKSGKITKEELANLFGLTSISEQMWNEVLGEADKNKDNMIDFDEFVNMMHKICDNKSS
# L-lactate dehydrogenase (Plasmodium falciparum (isolate CDC / Honduras)), sequence (Q27743 whole entry, looked up): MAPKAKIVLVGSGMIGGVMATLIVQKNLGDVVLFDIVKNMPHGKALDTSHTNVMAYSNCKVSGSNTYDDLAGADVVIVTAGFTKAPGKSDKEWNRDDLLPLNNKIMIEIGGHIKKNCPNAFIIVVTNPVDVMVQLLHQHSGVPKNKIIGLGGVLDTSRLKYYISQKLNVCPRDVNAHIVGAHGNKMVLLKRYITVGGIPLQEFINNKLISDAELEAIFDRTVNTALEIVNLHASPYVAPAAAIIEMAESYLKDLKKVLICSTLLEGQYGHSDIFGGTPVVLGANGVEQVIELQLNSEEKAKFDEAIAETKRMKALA
# Plasmodium falciparum protein kinase 6 (PK6, PF3D7_1337100), sequence (Q8IDW1 1-305): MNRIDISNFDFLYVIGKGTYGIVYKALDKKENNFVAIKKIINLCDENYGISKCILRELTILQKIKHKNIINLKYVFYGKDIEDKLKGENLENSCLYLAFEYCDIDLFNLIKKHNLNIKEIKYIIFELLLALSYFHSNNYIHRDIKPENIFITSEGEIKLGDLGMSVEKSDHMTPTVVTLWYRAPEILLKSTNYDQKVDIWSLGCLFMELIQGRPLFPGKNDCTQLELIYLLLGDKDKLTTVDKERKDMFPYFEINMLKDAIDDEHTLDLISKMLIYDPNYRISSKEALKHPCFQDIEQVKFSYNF
Compound,growth inhibition [1],inhibition [2],inhibition [3] [%],growth inhibition [4],outcome [5],outcome [6],outcome [7],outcome [8]
CCOC(=O)Cc1nc(N)c(C(=O)OCC)[nH]1,24%,2%,-1,94% (active),inactive,inactive,inactive,inactive
CCOc1cc(Cc2cnc(N)nc2N)cc(OC)c1OC,0%,-3%,-1,90% (active),inactive,inactive,inactive,inactive
CCCCc1ccc(NC(=O)Nc2cccc(CCNCc3ccccc3)c2)cc1,13%,3%,2,94% (active),inactive,inactive,inactive,inactive
COc1ccc(NC(=O)c2ccc(-c3nc(-c4cccc(C(F)(F)F)c4)cs3)cc2)cc1N1CCN(C)CC1,59% (active),29%,6,98% (active),inactive,inactive,inactive,inactive
Nc1nc(N)c2c(ccc3c2ccn3CCCF)n1,0%,61% (active),0,94% (active),inactive,inactive,inactive,inactive
CC(C)NCc1cccc(-c2cccc(NC(=O)c3cccc(Cl)c3)c2)c1,38%,36%,-10,98% (active),inactive,inactive,inactive,inactive
Nc1ccc(Oc2ccc(Cc3cnc(N)nc3N)cc2)cc1,5%,10%,-3,86% (active),inactive,inactive,inactive,inactive
COc1ccc2nc3cc(Cl)ccc3c(NCCCCCCNc3c4ccc(Cl)cc4nc4ccc(OC)cc34)c2c1,79% (active),20%,-5,96% (active),inactive,inactive,inactive,inactive
Fc1cccc(COc2ccc(Nc3ncnc4sc(C#C[C@H]5CCCN5)cc34)cc2F)c1,17%,13%,5,98% (active),inactive,inactive,inactive,inactive
O=C(CN1CCCCC1)Nc1ccc(Nc2nccc(NCC(O)c3ccccc3)n2)cc1 (stereo not given),95% (active),62% (active),3,101% (active),inactive,inactive,inactive,inactive
C[C@@H]1CN(c2cnn(Cc3cccc(NC(=O)Nc4ccc(F)cc4[N+](=O)[O-])c3)c(=O)c2Cl)C[C@H](C)N1,13%,7%,6,91% (active),inactive,inactive,inactive,inactive
O=C(Nc1nc(-c2cc(F)ccc2F)cs1)c1cncc(Br)c1,3%,16%,-4,85% (active),inactive,inactive,inactive,inactive
CCCCCCCC1CC(CC(=O)Nc2ccnc3ccc(OC)cc23)CN1 (stereo not given),58% (active),22%,-2,90% (active),inactive,inactive,inactive,inactive
O=C(Nc1ccc(Br)cc1)N(CCN1CCOCC1)CC(O)COc1ccc(Cl)c(F)c1 (stereo not given),30%,3%,-4,98% (active),inactive,inactive,inactive,inactive
COc1ccccc1C1CC(c2ccccc2)=NN1C(=O)c1ccccc1 (stereo not given),93% (active),13%,-3,100% (active),inactive,inactive,inactive,inactive
CC(C)c1cn2c3c(cc(C(=O)N[C@@H](Cc4ccccc4)[C@H](O)CNC4CCOCC4)cc13)N(C)S(=O)(=O)CC2,99% (active),9%,-6,98% (active),inactive,inactive,inactive,inactive
Fc1ccc(NC(=S)NN=Cc2ccccn2)cc1,67% (active),56% (active),-1,95% (active),inactive,inactive,inactive,inactive
O=C(Cc1n[nH]c(=O)c2ccccc12)Nc1cccc(C(=O)Nc2cccc(C(F)(F)F)c2)c1,90% (active),0%,-6,97% (active),inactive,inactive,inactive,inactive
Cn1nc(C(F)(F)F)c(-c2ccc(F)cc2)c1NC(=O)Nc1ccc(F)cc1,99% (active),5%,-2,100% (active),inactive,inactive,inactive,inactive
Cc1cc(C(F)(F)F)n2nc(C(=O)N(C)Cc3cncn3Cc3ccc(F)cc3)cc2n1,96% (active),-1%,0,101% (active),inactive,inactive,inactive,inactive
